Results filed as inconclusive are left out. The source made the active and inactive calls. Unless noted, calls come from the whole dose curve; as a rule, active = well fitted curve in the direction sought with a large enough effect in the repeat runs; inconclusive = weak or mixed curves; inactive = no such curve, though single readings can be large; an effect the other way counts as inactive or inconclusive.
Key:
[1] = qHTS assay to identify small molecule antagonists of the vitamin D receptor (VDR) signaling pathway - cell viability counter screen (AID 743225); note: % is set by controls: 0 for no effect and ±100 for the full control effect; nearly all actives have a fitted effect of over 50% in size
Procedure, shortened: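 VDR-bla HEK 293T cells, 4 h pre-incubation at 37C, then compound plus 1-alpha,25-dihydroxyvitamin D3 (3 nM final) for 16 h. After the beta-lactamase FRET read, CellTiter-Glo was added to the same wells; luminescence after 30 min at room temperature.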

[2] = qHTS assay to identify small molecule agonists of the NFkB signaling pathway (AID 1159509; active = well fitted curve in the direction sought with a large enough effect in the signal ratio in the repeat runs, not every such curve was filed as active; the % refers to the signal ratio; note: series mostly up to about 61 µM; % is set by controls: 0 for no effect and ±100 for the full control effect)
Procedure, shortened: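 NFkB-bla ME-180 cells with a beta-lactamase reporter under an NF-kB response element were plated overnight, treated with compounds in DMSO for 5 hr at 37 C, then loaded with FRET substrate for 1.5 hr at room temperature.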

[3] = qHTS assay to identify small molecule agonists of the NFkB signaling pathway - cell viability counter screen (AID 1159515; calls by dose curve; note: nearly all actives have a fitted effect of over 55% in size; note: potency is the fitted concentration of half-maximal effect; for activity, negative = cytotoxic: series mostly up to about 61 µM; % is set by controls: 0 for no effect and ±100 for the full control effect)
Procedure, shortened: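 Viability in NFkB-bla ME-180 cells was measured by CellTiter-Glo luminescence, 30 min room temperature, in wells already treated 5 hr with compounds and read for reporter FRET.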

[4] = qHTS assay to identify small molecule agonists of the endoplasmic reticulum stress response signaling pathway - cell viability counter screen (AID 1159517; calls by dose curve;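 note: HeLa cells carrying an ER stress response element beta-lactamase reporter; series mostly up to about 61 µM; % is set by controls: 0 for no effect and ±100 for the full control effect; nearly all actives have a fitted effect of over 50% in size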)
Procedure, shortened: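 Luminescence readout: CellTiter-Glo, 30 min RT, same wells as the ESRE-bla reporter read. HeLa ESRE-bla, 1,500 cells/well, o/n 37 C; cpd 5 hr 37 C/5% CO2.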

[5] = qHTS assay to identify small molecule antagonists of the retinoid-related orphan receptor gamma (ROR-gamma) signaling pathway - cell viability counter screen (AID 1159520); note: % is set by controls: 0 for no effect and ±100 for the full control effect; nearly all actives have a fitted effect of over 50% in size
Procedure, shortened: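 Tet-on ROR gamma CHO cells (1,000/well) were plated 4 hr, given compounds in DMSO for 2 hr at 37 C, then induced with 1 uM final doxycycline for 16 hr. Viability was read as ATP by CellTiter-Glo luminescence after 30 min.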

[6] = target: Nuclear receptor ROR-gamma (Homo sapiens) (UniProt P51449); experiment: qHTS assay to identify small molecule antagonists of the retinoid-related orphan receptor gamma (ROR-gamma) signaling pathway (AID 1159521; note: nearly all actives have a fitted effect of over 50% in size; note: potency is the fitted concentration of half-maximal effect;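 for activity change, negative = inhibition: CHO cells with doxycycline inducible ROR-gamma driving an RORE luciferase reporter; top concentration of the series differs between compounds; % is set by controls: 0 for no effect and ±100 for the full control effect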)
Procedure, shortened: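 Tet-on RORγ CHO cells carrying a ROR response element–luciferase reporter were pretreated with compounds for 2 h, then induced with 1 uM (final) doxycycline hyclate for 16 h at 37 C. Antagonism was read as decreased ONE-Glo luminescence.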

[7] = qHTS assay to identify small molecule agonists of the AP-1 signaling pathway - cell viability counter screen (AID 1159525; calls by dose curve; note: nearly all actives have a fitted effect of over 55% in size; note: potency is the fitted concentration of half-maximal effect)
Procedure, shortened: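 ME-180 AP-1-bla, 2500 cells/well, Opti-MEM + 0.5% dialyzed FBS; overnight 37 °C; cpd 15-pt titration, 5 h 37 °C; CellTiter-Glo 30 min RT; luminescence read; normalised to TOAB and DMSO controls.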

[8] = qHTS assay to identify small molecule agonists of the AP-1 signaling pathway (AID 1159526; calls by dose curve; note: % is set by controls: 0 for no effect and ±100 for the full control effect)
[9] = target: Retinoic acid receptor RXR-alpha (Homo sapiens) (UniProt P19793); experiment: qHTS assay to identify small molecule agonists of the RXR signaling pathway (AID 1159527; calls by dose curve; note: % is set by controls: 0 for no effect and ±100 for the full control effect; nearly all actives have a fitted effect of over 35% in size)
Sequence of Retinoic acid receptor RXR-alpha (Homo sapiens) (P19793 whole entry, looked up): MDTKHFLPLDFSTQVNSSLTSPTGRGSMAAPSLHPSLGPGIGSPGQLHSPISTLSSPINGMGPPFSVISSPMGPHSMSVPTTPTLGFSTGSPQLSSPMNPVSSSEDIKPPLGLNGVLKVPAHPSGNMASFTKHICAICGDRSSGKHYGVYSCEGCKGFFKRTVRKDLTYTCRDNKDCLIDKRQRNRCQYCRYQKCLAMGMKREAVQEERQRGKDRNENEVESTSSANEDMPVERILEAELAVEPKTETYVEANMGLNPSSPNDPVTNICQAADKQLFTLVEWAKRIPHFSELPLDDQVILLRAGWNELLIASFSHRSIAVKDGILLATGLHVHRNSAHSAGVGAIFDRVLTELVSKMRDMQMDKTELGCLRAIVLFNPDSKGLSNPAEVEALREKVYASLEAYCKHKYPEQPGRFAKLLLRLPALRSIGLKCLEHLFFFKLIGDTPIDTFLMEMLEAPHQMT
Procedure, shortened: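 GeneBLAzer RXR-alpha-UAS-bla HEK 293T cells in medium with 2% charcoal-stripped FBS, pre-incubated 5 hr at 37 C, then exposed to compounds 16 hr. Beta-lactamase reporter read by FRET substrate, 2 hr room temperature, 460/530 nm emission.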

[10] = qHTS assay to identify small molecule agonists of the RXR signaling pathway - cell viability counter screen (AID 1159529); note: nearly all actives have a fitted effect of over 50% in size; note: potency is the fitted concentration of half-maximal effect
Procedure, shortened: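 RXR-alpha-UAS-bla HEK 293T cells in medium with 2% charcoal-stripped FBS were preincubated 5 hr, then exposed to compounds for 16 hr at 37 C. Viability was read as CellTiter-Glo luminescence after 30 min at room temperature.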

[11] = qHTS assay to identify small molecule antagonists of the retinoid acid receptor (RAR) signaling pathway - cell viability counter screen (AID 1159551); note: % is set by controls: 0 for no effect and ±100 for the full control effect; nearly all actives have a fitted effect of over 35% in size
Procedure, shortened: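 Following overnight attachment, C3RL4 reporter cells received DMSO-dissolved compounds and then retinol (1 uM final). Six hours later at 37 C, ATP content was measured by CellTiter-Glo luminescence.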

[12] = qHTS assay to identify small molecule antagonists of the retinoic acid receptor (RAR) signaling pathway (AID 1159552)
Procedure, shortened: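 RARE-luc C3RL4 cells; cpds + 1 uM (final) retinol, 6 hr, 37 C/5% CO2; luciferase reagent, 30 min RT, luminescence readout. Inhibitors of retinol-driven signal scored.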

[13] = qHTS assay to identify small molecule agonists of the retinoic acid receptor (RAR) signaling pathway (AID 1159553); note: potency is the fitted concentration of half-maximal effect
Procedure, shortened: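 Cell line C3RL4, RARE luciferase reporter. Treatment: compounds in DMSO, 6 hr, 37 C, 5% CO2, after overnight plating. Detection: luminescence, 30 min RT after reagent.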

CC(=O)OCCC1CCCCC1
inactive: Potency [1] | outcome [2] | Potency [3] | Potency [4] | Potency [5] | Potency [6] | Potency [7] | outcome [8] | Potency [9] | Potency [10] | Potency [11] | Potency [12] | Potency [13]

CSSc1ccoc1C
active: Potency [13] 0.0431 µM
inactive: Potency [1] | outcome [2] | Potency [3] | Potency [4] | Potency [5] | Potency [6] | Potency [7] | outcome [8] | Potency [9] | Potency [11] | Potency [12]

Cc1oc(=O)oc1COC(=O)[C@@H]1N2C(=O)[C@@H](NC(=O)[C@H](N)c3ccccc3)[C@H]2SC1(C)C
inactive: Potency [1] | outcome [2] | Potency [3] | Potency [4] | Potency [5] | Potency [6] | Potency [7] | outcome [8] | Potency [9] | Potency [11]

CCC(CO)(CO)[N+](=O)[O-]
inactive: Potency [1] | outcome [2] | Potency [3] | Potency [4] | Potency [5] | Potency [6] | Potency [7] | outcome [8] | Potency [9] | Potency [10] | Potency [11] | Potency [12] | Potency [13]

CC1=CC[C@@H]2C[C@H]1C2(C)C
inactive: viability change, negative = cytotoxic [1] -2.02% [at 15.1 µM] | activation [2] -0.527% [at 15.1 µM] | activity, negative = cytotoxic [3] 15.3% [at 15.1 µM] | activity change, negative = cytotoxicity [4] 30.1% [at 15.1 µM] | activity, negative = cytotoxicity [5] 2.52% [at 19 µM] | activity change, negative = inhibition [6] -7.14% [at 19 µM] | viability change, negative = cytotoxic [7] 0.876% [at 15.8 µM] | activation [8] 4.37% [at 15.8 µM] | activity change, negative = cytotoxicity [10] -11.8% [at 15.8 µM] | activity change, negative = cytotoxicity [11] -0.147% [at 19 µM] | activity, negative = inhibition [12] 70.7% [at 19 µM]

CC(C)(C)NCC(O)COc1cccc2c1C[C@H](O)[C@H](O)C2 (some centres not stated)
inactive: Potency [1] | outcome [2] | Potency [3] | Potency [4] | Potency [5] | Potency [7] | outcome [8] | Potency [9] | Potency [11] | Potency [12] | Potency [13]

CC(=O)OCC(C)C
inactive: Potency [1] | outcome [2] | Potency [3] | Potency [4] | Potency [5] | Potency [6] | Potency [7] | outcome [8] | Potency [11] | Potency [12] | Potency [13]

COc1ccc2nc(S(=O)Cc3ncc(C)c(OC)c3C)[nH]c2c1 (configuration not stated)
active: Potency [13] 67.8 µM
inactive: Potency [1] | outcome [2] | Potency [3] | Potency [4] | Potency [5] | Potency [7] | outcome [8] | Potency [9] | Potency [10] | Potency [11] | Potency [12]

CNS(=O)(=O)c1cc(C(=O)N2CCC(CCN3C4CCC3CC(n3c(C)nc5ccccc53)C4)(c3cccc(F)c3)CC2)c(Cl)cc1F (configuration not stated)
active: Potency [3] 38.9 µM | Potency [6] 7.7 µM | Potency [7] 24.5 µM | Potency [10] 6.16 µM
inactive: outcome [2] | Potency [4] | Potency [5] | outcome [8] | Potency [11]

COc1cc(S(=O)(=O)Nc2ccccc2)c(OC)cc1N
inactive: outcome [2] | Potency [3] | Potency [4] | Potency [5] | Potency [7] | outcome [8] | Potency [9] | Potency [11] | Potency [12] | Potency [13]

CCCCCCCCCCCCCC(=O)OCC(O)CO (configuration not stated)
inactive: outcome [2] | Potency [3] | Potency [4] | Potency [5] | Potency [6] | Potency [7] | outcome [8] | Potency [11] | Potency [12] | Potency [13]

From PubChem BioAssay (Tox21)
